Screens deposited in PubChem by Broad Institute.
esBAF inh: Bmi1 luciferase reporter increase in mESCs, primary screen, esBAF inhibitor project, mouse ES cells, Bmi1 luciferase knock-in, single point; hit rate 2% among 350,000; 24 h; 100% = twice the neutral-well signal; reporter increase, % at 12.5 µM; in the data active = activation above about 40%; inconclusive = no clear call, values can overlap the other calls;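 note: 0% = median of the plate's neutral control wells and 100% = double that signal; a rise in the Bmi1 reporter signal indicates esBAF inhibition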
Wnt act: Wnt/beta-catenin pathway activators, primary screen, cell-based, plate reader, single point; Wnt/beta-catenin reporter cell assay, activator; activation, % at 9.35 µM; hit rate 1.2% among 300,000; AID 743398, 2014; in the data active = activation above about 30%, passing the limit was not always enough; inconclusive = no clear call, values can overlap the other calls;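 note: 0% = neutral control wells and 100% = positive control wells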
HSF1 inh: HSF1 inhibitors in luciferase reporter cells, primary screen, cell-based, NIH3T3, luminescence; hit rate 0.77% among 300,000; NIH3T3-HGL HSE-luciferase, MG132-induced, luminescence 8 h; active compounds read low; AID 2098, 2009; activity change, negative = inhibition, % at 7.5 µM (by protocol);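 active = more than half of replicate wells show activity change below -50%, luminescence cut by over half; inconclusive = some wells, but at most half, below -50%; inactive = no replicate well below -50%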;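 note: luciferase reports HSF-1 transcriptional activity via heat shock element; 0% = median of DMSO wells and -100% = zero luminescence signal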
HSF1 activator: HSF-1 activators, primary screen, NIH3T3-HGL cells, MG132 stress, luminescence, single point | NIH3T3-HGL HSF-1 luciferase reporter, 8 h; 100% = twice DMSO control signal | AID 504408, 2011 | hit rate 1.7% among 300,000 | activation, % at 9 µM;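 active = mean replicate activation of at least 50% with a set share of replicates each reaching 50%; inconclusive = only one of those two conditions met; inactive = mean below 50% and too few replicates reaching it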;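 note: 0% = median of the neutral control wells and 100% = twice that signal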
MITF TRPM1 HTS: activators of MITF-driven TRPM1 promoter reporter, primary screen, cell-based, SK-MEL-5, luciferase, single point | SK-MEL-5 TRPM1-promoter luciferase, 24 h; % of positive control, neutral wells = 0 | hit rate 0.75% among 300,000 | activation, % at 12.5 µM;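 active = mean activation of at least 80% with every replicate also reaching 80%; inconclusive = mean reaches 80% but some replicate falls short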;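 note: 0% = neutral control wells and 100% = parthenolide positive control wells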
* marks the source's active call; other numbers are inactive results; ? = inconclusive; . = not tested or not shown. Compounds with a hit are over-represented: about 3.9% of the library has one in this group of screens.

SMILES	esBAF inh	Wnt act	HSF1 inh	HSF1 activator	MITF TRPM1 HTS
COC(=O)[C@H]1[C@H](CO)[C@H]2Cn3c(ccc(-c4ccc(OC)cc4)c3=O)[C@@H]1N2C(=O)c1ccccc1F	-0.4	.	.	.	.
O=C1C(=O)c2ccccc2-c2ccccc21	?	-24.5	-94.3*	-94.8	-109.8
COc1cc(Br)cc(CN2CCN(C)CC2)c1O	-2.6	-1.4	.	.	5.6
CCC[N+]12CCC(CC1)C(C(O)(c1ccccc1)c1ccccc1)C2 (stereo not drawn)	-3.9	-1.4	-4.0	9.2	7.7
O=C(O)[C@H]1[C@H](CO)[C@H]2Cn3c(ccc(-c4ccncc4)c3=O)[C@@H]1N2C(=O)C1CCC1	-0.1	.	.	.	.
O=c1c2ccccc2[nH]c(=S)n1-c1ccc2c(c1)OCCO2	.	37.5*	-1.7	20.2	.
CCN1[C@@H]2Cn3c(ccc(-c4cccc(C(=O)N(C)C)c4)c3=O)[C@H]1[C@@H](C(=O)OC)[C@@H]2CO	-8.8	.	.	.	.
CCN(CC)c1ccc(CN(C)CCc2ccc(OC)c(OC)c2)cc1	-50.9	.	-3.3	-10.7	5.8
CC12CCC3C(CC=C4CC5(CCC43C)OCCO5)C1CCC2=O (stereo not drawn)	3.7	-2.3	-73.5*	-79.1	5.1
CC(Cc1ccccc1)NCC(=O)Nc1cc(N(C)C)nc2ccccc12 (stereo not drawn)	2.1	-1.7	24.3	58.0*	.
C=CCn1c(O)c(C(C)=NC2CC2)c(=O)[nH]c1=O	-1.9	.	5.2	15.2	-10.3
CC(Cc1ccccc1)NCc1ccccc1O (stereo not drawn)	-8.1	1.0	-2.5	2.0	-3.7
Cc1ccccc1-n1c(O)c(/C=N/NC(=O)c2ccccc2O)c(=O)[nH]c1=S	14.7	2.0	-54.9*	-64.1	0.6
CCCC[N+]12CCC(CC1)C(C(O)(c1ccccc1)c1ccccc1)C2 (stereo not drawn)	-0.2	2.3	-65.3*	-71.3	7.1
Cc1ccccc1S(=O)(=O)N1[C@@H]2c3ccc(-c4cccnc4)c(=O)n3C[C@H]1[C@H](CO)[C@H]2C(=O)O	1.7	.	.	.	.
COC(=O)[C@H]1[C@H](CO)[C@H]2Cn3c(ccc(-c4ccccc4)c3=O)[C@@H]1N2C(=O)c1ccccc1F	-3.0	.	.	.	.
Cc1ccc(C(=O)C2CN(C)CC2C(=O)c2ccc(C)cc2)cc1 (stereo not drawn)	60.4*	.	2.0	-6.0	12.6
C=CCn1c(O)c(C(C)=NCCN2CCCCC2)c(=O)[nH]c1=O	3.2	.	-4.5	-6.3	.
COc1ccc(Br)cc1CN1CCN(CCO)CC1	-3.9	.	-87.3*	-89.1	-8.0
Cn1c(O)c(C2=NNC(c3ccc(Cl)cc3)C2)c(=O)n(C)c1=O (stereo not drawn)	.	-0.6	25.0	?	.
CC(Cc1ccccc1)/[N+]([O-])=C\c1ccc(C(F)(F)F)cc1 (stereo not drawn)	75.9*	27.1	7.1	9.7	115.4*
Cc1ccc(-n2c(=S)[nH]c3ccccc3c2=O)cc1F	61.4*	12.8	.	.	.
CCOc1ccc(C2CC(c3c(O)n(C)c(=O)n(C)c3=O)=NN2)cc1 (stereo not drawn)	.	30.1*	13.1	25.1	.
COc1ccc(CCN(C)Cc2ccc(F)cc2F)cc1OC	3.4	34.4*	-4.0	6.2	2.8
CCC(=NCC1CCCO1)c1c(O)n(-c2ccccc2C)c(=O)[nH]c1=O (stereo not drawn)	.	0.2	-2.9	2.6	.
SMILES	esBAF inh	Wnt act	HSF1 inh	HSF1 activator	MITF TRPM1 HTS
C=CCn1c(O)c(C(C)=NC2CCN(Cc3ccccc3)CC2)c(=O)[nH]c1=O	.	-1.8	-87.8*	-90.6	.
C=CCn1c(O)c(/C(C)=N/N2CCCCC2)c(=O)[nH]c1=O	.	-1.4	25.4	67.0*	7.5
O=C(O)[C@@H]1[C@@H](CO)[C@@H]2Cn3c(ccc(C4=CCCC4)c3=O)[C@H]1N2C(=O)Cc1ccccn1	2.3	.	.	.	.
COC(=O)C1CN(C#N)N(c2ccc(Cl)cc2)C12c1ccccc1-c1ccccc12 (stereo not drawn)	.	.	-95.2*	-95.1	-97.3
Cc1ccc(C(=O)C2CN3CCC2CC3)cc1 (stereo not drawn)	-10.9	-2.6	-7.7	-1.1	-4.9
O=c1c2ccccc2[nH]c(=S)n1-c1cccc(C(F)(F)F)c1	8.9	-4.2	.	.	.
C=CCn1c(O)c(C(CC)=NCC2CCCO2)c(=O)[nH]c1=O (stereo not drawn)	.	-0.7	29.8	64.9*	.
